Results taken from PubChem BioAssay AID1159580 (chemical genetic matrix, 2015).
Where “and” joins values, the source holds several entries; their conditions need not be identical. Equal values may be shown once. Out of some 5,500 compounds screened, about 2,000 (36%) were called active. Not shown: some 18% with an inconclusive outcome. Cut-off read from the data, not from the text of the source: active = normalized growth mostly below about 0.91 (no sharp cut-off); inconclusive = no clear call, values can overlap the other calls; inactive = mostly above about 0.92. This is one part of the list.

Experiment: chemical genetic growth profiling, strain panel (AID 1159580);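 note: tested at 20 µM; growth read once vehicle control cultures reached saturation at 30 °C; 1 = growth at the plate median or of vehicle wells; lower values mean less growth of the strain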
Conditions: S. cerevisiae deletion strains, growth OD

Measured: normalized growth

CC1=C(C(=O)O)N2C(=O)[C@@H](NC(=O)[C@@H](N)c3ccc(O)cc3)[C@H]2SC1
inactive: locus YAL013W, strain DEP1, stronger effect = lower value 0.993 | locus YAL021C, strain ccr4, stronger effect = lower value 1.02 | locus YAL026C, strain drs2, stronger effect = lower value 1.04 | locus YAL030W, strain snc1, stronger effect = lower value 1.03 | locus YBL061C, strain skt5, stronger effect = lower value 1.03 | locus YBR009C, strain hhf1, stronger effect = lower value 1.03 | locus YBR021W, strain FUR4, stronger effect = lower value 1.01 | locus YBR023C, strain chs3, stronger effect = lower value 1.06 | locus YBR171W, strain sec66, stronger effect = lower value 1.03 | locus YBR229C, strain ROT2, stronger effect = lower value 0.958 | locus YBR231C, strain swc5, stronger effect = lower value 1.04 | locus YBR279W, strain paf1, stronger effect = lower value 1.02 | locus YCL011C, strain gbp2, stronger effect = lower value 1.01 | locus YCL016C, strain dcc1, stronger effect = lower value 1.03 | locus YCL029C, strain bik1, stronger effect = lower value 0.984 | locus YCL061C, strain MRC1, stronger effect = lower value 1.04 | locus YCL069W, strain vba3, stronger effect = lower value 1.03 | locus YCR088W, strain abp1, stronger effect = lower value 1.02 | locus YDL005C, strain med2, stronger effect = lower value 1.03 | locus YDL035C, strain GPR1, stronger effect = lower value 0.956 | locus YDL040C, strain nat1, stronger effect = lower value 1.02 | locus YDL074C, strain BRE1, stronger effect = lower value 1.01 | locus YDL101C, strain DUN1, stronger effect = lower value 0.99 | locus YDL185W, strain tfp1, stronger effect = lower value 0.953 | locus YDL192W, strain arf1, stronger effect = lower value 0.971 | locus YDR001C, strain nth1, stronger effect = lower value 1.04 | locus YDR069C, strain doa4, stronger effect = lower value 1.05 | locus YDR101C, strain arx1, stronger effect = lower value 0.965 | locus YDR137W, strain rgp1, stronger effect = lower value 1.03 | locus YDR150W, strain NUM1, stronger effect = lower value 0.985 | locus YDR159W, strain sac3, stronger effect = lower value 1.04 | locus YDR162C, strain NBP2, stronger effect = lower value 0.967 | locus YDR195W, strain ref2 1 | locus YDR297W, strain sur2, stronger effect = lower value 1.03 | locus YDR318W, strain mcm21, stronger effect = lower value 0.994 | locus YDR334W, strain swr1, stronger effect = lower value 1.03 | locus YDR335W, strain msn5, stronger effect = lower value 1.02 | locus YDR388W, stronger effect = lower value 0.979 | locus YDR392W, strain spt3, stronger effect = lower value 1.05 | locus YDR502C, strain sam2, stronger effect = lower value 0.984 | locus YEL003W, strain gim4, stronger effect = lower value 1.03 | locus YEL037C, strain rad23, stronger effect = lower value 1.03 | locus YEL061C, strain CIN8 (second series), stronger effect = lower value 1.04 | locus YEL061C, strain CIN8, stronger effect = lower value 0.988 | locus YER015W, strain faa2, stronger effect = lower value 1.01 | locus YER016W, strain bim1, stronger effect = lower value 1.02 | locus YER110C, stronger effect = lower value 0.973 | locus YER111C, strain swi4, stronger effect = lower value 1.03 | locus YER155C, strain BEM2 (second series), stronger effect = lower value 1.07 | locus YER155C, strain BEM2, stronger effect = lower value 0.995 | locus YER167W, strain BCK2, stronger effect = lower value 0.995 | locus YFR010W, strain ubp6, stronger effect = lower value 1.06 | locus YGL078C, strain dbp3, stronger effect = lower value 1 | locus YGL086W, strain mad1, stronger effect = lower value 0.982 | locus YGL167C, strain pmr1, stronger effect = lower value 1.03 | locus YGL173C, strain kem1, stronger effect = lower value 1.04 | locus YGL227W, strain vid30, stronger effect = lower value 1.03 | locus YGL240W, strain doc1, stronger effect = lower value 1.03 | locus YGL248W, strain PDE1, stronger effect = lower value 1.01 | locus YGL253W, strain hxk2, stronger effect = lower value 1.02 | locus YGR135W, strain pre9, stronger effect = lower value 1.03 | locus YGR229C, strain SMI1, stronger effect = lower value 0.978 | locus YGR252W, strain gcn5, stronger effect = lower value 0.999 | locus YHR013C, strain ard1, stronger effect = lower value 1.06 | locus YHR027C, strain rpn1, stronger effect = lower value 1.02 | locus YHR030C, strain SLT2, stronger effect = lower value 0.986 and 0.97 | locus YHR079C, strain IRE1 (second series), stronger effect = lower value 0.985 | locus YHR079C, strain IRE1, stronger effect = lower value 0.99 | locus YHR094C, strain hxt1, stronger effect = lower value 0.983 | locus YHR129C, strain ARP1, stronger effect = lower value 0.987 | locus YHR142W, strain chs7, stronger effect = lower value 1.04 | locus YHR200W, strain rpn10, stronger effect = lower value 0.967 | locus YIL066C, strain RNR3, stronger effect = lower value 0.98 | locus YIL073C, strain SPO22, stronger effect = lower value 0.981 | locus YIL125W, strain kgd1, stronger effect = lower value 0.988 | locus YIR030C, strain dcg1, stronger effect = lower value 0.982 | locus YJL092W, strain hpr5, stronger effect = lower value 1.04 | locus YJL095W, strain BCK1 (second series), stronger effect = lower value 1.02 | locus YJL095W, strain BCK1, stronger effect = lower value 1.05 and 0.976 | locus YJL115W, strain asf1, stronger effect = lower value 1.04 | locus YJL129C, strain trk1, stronger effect = lower value 1.04 | locus YJL134W, strain LCB3, stronger effect = lower value 0.983 | locus YJL154C, strain vps35, stronger effect = lower value 1.01 | locus YJL164C, strain tpk1, stronger effect = lower value 1.03 | locus YJL166W, strain qcr8, stronger effect = lower value 1.03 | locus YJL168C, strain set2, stronger effect = lower value 0.982 | locus YJL187C, strain SWE1 (second series), stronger effect = lower value 1 | locus YJR043C, strain POL32, stronger effect = lower value 0.97 | locus YJR066W, strain TOR1, stronger effect = lower value 0.979 | locus YKL009W, strain mrt4, stronger effect = lower value 1.05 | locus YKL068W, stronger effect = lower value 0.978 | locus YKL085W, strain MDH1 (second series), stronger effect = lower value 0.991 | locus YKL085W, strain MDH1, stronger effect = lower value 0.991 | locus YKL160W, strain elf1, stronger effect = lower value 1.02 | locus YKR001C, strain vps1, stronger effect = lower value 0.993 | locus YKR026C, strain gcn3, stronger effect = lower value 0.999 | locus YKR091W, strain srl3, stronger effect = lower value 1.03 | locus YLL001W, strain dnm1, stronger effect = lower value 1.04 | locus YLL026W, stronger effect = lower value 1.03 | locus YLL041C, strain sdh2, stronger effect = lower value 1.03 | locus YLR027C, strain aat2, stronger effect = lower value 1.03 | locus YLR039C, strain RIC1, stronger effect = lower value 0.992 | locus YLR058C, strain SHM2, stronger effect = lower value 0.988 | locus YLR102C, strain apc9, stronger effect = lower value 0.985 | locus YLR113W, strain HOG1, stronger effect = lower value 0.932 | locus YLR221C, strain rsa3, stronger effect = lower value 1.04 | locus YLR258W, strain gsy2, stronger effect = lower value 1.02 | locus YLR262C, strain YPT6 (second series), stronger effect = lower value 1.07 | locus YLR262C, strain YPT6, stronger effect = lower value 0.941 | locus YLR268W, strain sec22, stronger effect = lower value 0.977 | locus YLR320W, strain mms22, stronger effect = lower value 1.03 | locus YLR330W, strain CHS5, stronger effect = lower value 0.988 | locus YLR342W, strain FKS1 (second series), stronger effect = lower value 0.979 | locus YLR342W, strain FKS1, stronger effect = lower value 1.03 | locus YLR357W, strain rsc2, stronger effect = lower value 1.04 | locus YLR370C, strain arc18, stronger effect = lower value 1.02 | locus YLR371W, strain rom2, stronger effect = lower value 0.968 | locus YLR384C, strain iki3, stronger effect = lower value 1.03 | locus YLR418C, strain cdc73, stronger effect = lower value 1.02 | locus YML016C, strain PPZ1, stronger effect = lower value 0.99 | locus YML032C, strain rad52, stronger effect = lower value 0.984 | locus YML120C, strain ndi1, stronger effect = lower value 1.03 | locus YML124C, strain tub3, stronger effect = lower value 0.981 | locus YMR058W, strain fet3, stronger effect = lower value 1 | locus YMR078C, strain ctf18, stronger effect = lower value 0.982 | locus YMR125W, strain sto1, stronger effect = lower value 1.04 | locus YMR129W, stronger effect = lower value 1.03 | locus YMR205C, strain PFK2, stronger effect = lower value 1.03 | locus YMR223W, strain ubp8, stronger effect = lower value 1.01 | locus YMR231W, strain pep5, stronger effect = lower value 1.02 | locus YMR263W, strain SAP30, stronger effect = lower value 0.996 | locus YMR307W, strain GAS1, stronger effect = lower value 0.967 | locus YNL067W, strain RPL9B, stronger effect = lower value 1 | locus YNL071W, strain lat1, stronger effect = lower value 1.02 | locus YNL128W, strain TEP1, stronger effect = lower value 0.983 | locus YNL183C, strain NPR1, stronger effect = lower value 0.929 | locus YNL209W, strain ssb2, stronger effect = lower value 1.01 | locus YNL233W, strain BNI4, stronger effect = lower value 1.02 | locus YNL248C, strain rpa49, stronger effect = lower value 1.04 | locus YNL250W, strain rad50, stronger effect = lower value 0.984 | locus YNL271C, strain bni1, stronger effect = lower value 0.984 | locus YNL298W, strain CLA4, stronger effect = lower value 0.981 | locus YNL307C, strain MCK1, stronger effect = lower value 0.983 | locus YNL322C, strain KRE1 (second series), stronger effect = lower value 1.03 | locus YNL322C, strain KRE1, stronger effect = lower value 0.998 | locus YNR049C, strain mso1, stronger effect = lower value 1.03 | locus YNR052C, strain pop2, stronger effect = lower value 0.982 | locus YOL006C, strain TOP1, stronger effect = lower value 1.1 | locus YOL012C, strain htz1 0.974 | locus YOL147C, strain pex11, stronger effect = lower value 0.994 | locus YOR001W, strain rrp6, stronger effect = lower value 1.06 | locus YOR061W, strain CKA2, stronger effect = lower value 0.968 | locus YOR069W, strain VPS5, stronger effect = lower value 0.987 | locus YOR070C, strain gyp1, stronger effect = lower value 1.02 | locus YOR080W, strain dia2, stronger effect = lower value 1.03 | locus YOR083W, strain WHI5, stronger effect = lower value 1.03 | locus YOR106W, strain vam3, stronger effect = lower value 1.03 | locus YOR136W, strain idh2, stronger effect = lower value 0.978 | locus YOR144C, strain elg1, stronger effect = lower value 0.981 | locus YOR184W, strain ser1, stronger effect = lower value 0.988 | locus YOR231W, strain MKK1, stronger effect = lower value 0.966 | locus YOR265W, strain rbl2, stronger effect = lower value 1.02 | locus YOR270C, strain vph1, stronger effect = lower value 1.04 | locus YOR290C, strain snf2, stronger effect = lower value 1.03 | locus YOR316C, strain cot1, stronger effect = lower value 0.957 | locus YPL051W, strain arl3, stronger effect = lower value 1.04 | locus YPL078C, strain atp4, stronger effect = lower value 1.05 | locus YPL106C, strain sse1, stronger effect = lower value 1.02 | locus YPL240C, strain hsp82, stronger effect = lower value 1.02 | locus YPL241C, strain CIN2, stronger effect = lower value 0.989 | locus YPL256C, strain CLN2, stronger effect = lower value 0.976 | locus YPR119W, strain clb2, stronger effect = lower value 0.972 | locus YPR141C, strain kar3, stronger effect = lower value 0.958 | locus YPR163C, strain tif3, stronger effect = lower value 0.981 | locus YPR167C, strain met16, stronger effect = lower value 0.989 | strain wtn01, stronger effect = lower value 0.987
